Results reported in PubChem BioAssay AID1159580 (chemical genetic matrix, 2015).
Out of some 5,500 compounds screened, about 2,000 (36%) were called active. Roughly 18% stayed inconclusive and do not appear here. Rule as the data show it: active = normalized growth mostly below about 0.91 (no sharp cut-off); inconclusive = no clear call, values can overlap the other calls; inactive = mostly above about 0.92. Some of the results follow.

Assay: chemical genetic growth profiling, strain panel (AID 1159580);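 also: tested at 20 µM; growth read once vehicle control cultures reached saturation at 30 °C; 1 = growth at the plate median or of vehicle wells; lower values mean less growth of the strain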
Settings: growth OD

Measured: normalized growth

Nc1ncn([C@@H]2O[C@H](CO)[C@@H](O)[C@H]2O)c(=O)n1
inactive: S. cerevisiae deletion strains, locus YJR066W, strain TOR1, stronger effect = lower value 0.948 | S. cerevisiae deletion strains, locus YKL009W, strain mrt4, stronger effect = lower value 1 | S. cerevisiae deletion strains, locus YKL068W, stronger effect = lower value 0.997 | S. cerevisiae deletion strains, locus YKL085W, strain MDH1 (second series), stronger effect = lower value 0.989 | S. cerevisiae deletion strains, locus YKL085W, strain MDH1, stronger effect = lower value 0.989 | S. cerevisiae deletion strains, locus YKL160W, strain elf1, stronger effect = lower value 0.99 | S. cerevisiae deletion strains, locus YKL190W, strain CNB1, stronger effect = lower value 1.01 | S. cerevisiae deletion strains, locus YKR001C, strain vps1, stronger effect = lower value 1.02 | S. cerevisiae deletion strains, locus YKR026C, strain gcn3, stronger effect = lower value 1.07 | S. cerevisiae deletion strains, locus YKR091W, strain srl3, stronger effect = lower value 0.967 | S. cerevisiae deletion strains, locus YLL001W, strain dnm1, stronger effect = lower value 0.952 | S. cerevisiae deletion strains, locus YLL026W, stronger effect = lower value 0.997 | S. cerevisiae deletion strains, locus YLL041C, strain sdh2, stronger effect = lower value 0.989 | S. cerevisiae deletion strains, locus YLR027C, strain aat2, stronger effect = lower value 0.985 | S. cerevisiae deletion strains, locus YLR039C, strain RIC1, stronger effect = lower value 1.01 | S. cerevisiae deletion strains, locus YLR058C, strain SHM2, stronger effect = lower value 1.02 | S. cerevisiae deletion strains, locus YLR102C, strain apc9, stronger effect = lower value 0.993 | S. cerevisiae deletion strains, locus YLR113W, strain HOG1, stronger effect = lower value 0.951 | S. cerevisiae deletion strains, locus YLR221C, strain rsa3, stronger effect = lower value 1.01 | S. cerevisiae deletion strains, locus YLR258W, strain gsy2, stronger effect = lower value 0.992 | S. cerevisiae deletion strains, locus YLR262C, strain YPT6 (second series), stronger effect = lower value 0.955 | S. cerevisiae deletion strains, locus YLR262C, strain YPT6, stronger effect = lower value 1.06 | S. cerevisiae deletion strains, locus YLR268W, strain sec22, stronger effect = lower value 0.99 | S. cerevisiae deletion strains, locus YLR320W, strain mms22, stronger effect = lower value 1 | S. cerevisiae deletion strains, locus YLR330W, strain CHS5, stronger effect = lower value 1 | S. cerevisiae deletion strains, locus YLR342W, strain FKS1 (second series), stronger effect = lower value 1 | S. cerevisiae deletion strains, locus YLR342W, strain FKS1, stronger effect = lower value 0.932 | S. cerevisiae deletion strains, locus YLR357W, strain rsc2, stronger effect = lower value 1.01 | S. cerevisiae deletion strains, locus YLR370C, strain arc18, stronger effect = lower value 0.985 | S. cerevisiae deletion strains, locus YLR371W, strain rom2, stronger effect = lower value 0.994 | S. cerevisiae deletion strains, locus YLR384C, strain iki3, stronger effect = lower value 0.974 | S. cerevisiae deletion strains, locus YLR418C, strain cdc73, stronger effect = lower value 0.973 | S. cerevisiae deletion strains, locus YML016C, strain PPZ1, stronger effect = lower value 1.01 | S. cerevisiae deletion strains, locus YML032C, strain rad52, stronger effect = lower value 0.998 | S. cerevisiae deletion strains, locus YML120C, strain ndi1, stronger effect = lower value 0.986 | S. cerevisiae deletion strains, locus YML124C, strain tub3, stronger effect = lower value 1 | S. cerevisiae deletion strains, locus YMR058W, strain fet3, stronger effect = lower value 0.989 | S. cerevisiae deletion strains, locus YMR078C, strain ctf18, stronger effect = lower value 0.992 | S. cerevisiae deletion strains, locus YMR125W, strain sto1, stronger effect = lower value 0.962 | S. cerevisiae deletion strains, locus YMR129W, stronger effect = lower value 0.996 | S. cerevisiae deletion strains, locus YMR205C, strain PFK2, stronger effect = lower value 0.967 | S. cerevisiae deletion strains, locus YMR223W, strain ubp8, stronger effect = lower value 0.989 | S. cerevisiae deletion strains, locus YMR231W, strain pep5, stronger effect = lower value 0.985 | S. cerevisiae deletion strains, locus YMR307W, strain GAS1, stronger effect = lower value 0.982 | S. cerevisiae deletion strains, locus YNL067W, strain RPL9B, stronger effect = lower value 1.02 | S. cerevisiae deletion strains, locus YNL071W, strain lat1, stronger effect = lower value 1.01 | S. cerevisiae deletion strains, locus YNL153C, strain GIM3, stronger effect = lower value 1.04 | S. cerevisiae deletion strains, locus YNL183C, strain NPR1, stronger effect = lower value 0.935 | S. cerevisiae deletion strains, locus YNL209W, strain ssb2, stronger effect = lower value 0.997 | S. cerevisiae deletion strains, locus YNL233W, strain BNI4, stronger effect = lower value 1.03 | S. cerevisiae deletion strains, locus YNL248C, strain rpa49, stronger effect = lower value 0.951 | S. cerevisiae deletion strains, locus YNL250W, strain rad50, stronger effect = lower value 1.01 | S. cerevisiae deletion strains, locus YNL271C, strain bni1, stronger effect = lower value 1 | S. cerevisiae deletion strains, locus YNL298W, strain CLA4, stronger effect = lower value 1 | S. cerevisiae deletion strains, locus YNL307C, strain MCK1, stronger effect = lower value 0.998 | S. cerevisiae deletion strains, locus YNL322C, strain KRE1 (second series), stronger effect = lower value 0.978 | S. cerevisiae deletion strains, locus YNL322C, strain KRE1, stronger effect = lower value 1.01 | S. cerevisiae deletion strains, locus YNR049C, strain mso1, stronger effect = lower value 0.968 | S. cerevisiae deletion strains, locus YNR052C, strain pop2, stronger effect = lower value 0.993 | S. cerevisiae deletion strains, locus YOL006C, strain TOP1, stronger effect = lower value 1.07 | S. cerevisiae deletion strains, locus YOL012C, strain htz1 0.991 | S. cerevisiae deletion strains, locus YOL147C, strain pex11, stronger effect = lower value 1 | S. cerevisiae deletion strains, locus YOR001W, strain rrp6, stronger effect = lower value 0.976 | S. cerevisiae deletion strains, locus YOR061W, strain CKA2, stronger effect = lower value 1.02 | S. cerevisiae deletion strains, locus YOR069W, strain VPS5, stronger effect = lower value 1.01 | S. cerevisiae deletion strains, locus YOR070C, strain gyp1, stronger effect = lower value 0.99 | S. cerevisiae deletion strains, locus YOR080W, strain dia2, stronger effect = lower value 0.967 | S. cerevisiae deletion strains, locus YOR083W, strain WHI5, stronger effect = lower value 0.968 | S. cerevisiae deletion strains, locus YOR106W, strain vam3, stronger effect = lower value 0.959 | S. cerevisiae deletion strains, locus YOR136W, strain idh2, stronger effect = lower value 1 | S. cerevisiae deletion strains, locus YOR144C, strain elg1, stronger effect = lower value 0.99 | S. cerevisiae deletion strains, locus YOR184W, strain ser1, stronger effect = lower value 0.996 | S. cerevisiae deletion strains, locus YOR231W, strain MKK1, stronger effect = lower value 0.974 | S. cerevisiae deletion strains, locus YOR265W, strain rbl2, stronger effect = lower value 0.989 | S. cerevisiae deletion strains, locus YOR270C, strain vph1, stronger effect = lower value 0.958 | S. cerevisiae deletion strains, locus YOR290C, strain snf2, stronger effect = lower value 1.01 | S. cerevisiae deletion strains, locus YOR316C, strain cot1, stronger effect = lower value 0.997 | S. cerevisiae deletion strains, locus YPL051W, strain arl3, stronger effect = lower value 0.992 | S. cerevisiae deletion strains, locus YPL078C, strain atp4, stronger effect = lower value 0.958 | S. cerevisiae deletion strains, locus YPL106C, strain sse1, stronger effect = lower value 0.978 | S. cerevisiae deletion strains, locus YPL240C, strain hsp82, stronger effect = lower value 0.986 | S. cerevisiae deletion strains, locus YPL241C, strain CIN2, stronger effect = lower value 1.01 | S. cerevisiae deletion strains, locus YPL256C, strain CLN2, stronger effect = lower value 0.975 | S. cerevisiae deletion strains, locus YPR119W, strain clb2, stronger effect = lower value 0.99 | S. cerevisiae deletion strains, locus YPR141C, strain kar3, stronger effect = lower value 0.99 | S. cerevisiae deletion strains, locus YPR163C, strain tif3, stronger effect = lower value 0.998 | S. cerevisiae deletion strains, locus YPR167C, strain met16, stronger effect = lower value 0.994 | S. cerevisiae deletion strains, strain wtn01, stronger effect = lower value 1.01 | S. cerevisiae strains, strain wild type, stronger effect = lower value 1.01
